NPC1 prom act: activators of NPC1 promoter. Potency, µM (highest dose often 9.22 µM), without a hit: top-dose activation, most hits filed as activators. AID 485313. Huh7 NPC1 promoter luciferase reporter, 24 h. actives 2.4% (n = 320,000); also: % of control where 0% means no effect; nearly all actives have a fitted effect of over 60% in size
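Stably transfected Huh7 (NPC1 promoter→luciferase), 1500 cells/well in Opti-MEM + 10% FBS, 2 h settle, then compound 24 h at 37 °C. Luminescence after 10 min with Amplite reagent.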
ELG1 genotoxic: inducers of genotoxicity in HEK293T ELG1-luciferase cells; actives 1.3% (n = 330,000); Potency, µM (doses to about 46 µM), without a hit: top-dose activity change, positive = activation, usual class: activators; HEK293T ELG1-luciferase reporter, luminescence, 16 h; also: % of control where 0% means no effect; nearly all actives have a fitted effect of over 60% in size
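HEK293T cells expressing luciferase-tagged ELG1 were exposed to compound or DMSO vehicle for 16 hr at 37 °C and 5% CO2. Luciferase activity was then measured with ONE-Glo after 30 min at room temperature.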
Rab9 prom act: Rab9 promoter activation; Potency, µM (series often up to 9.22 µM), for the others: at the top dose activation, negative = inhibition, actives largely listed as activators; Huh7 Rab9 promoter-luciferase reporter, luminescence, 24 h; actives 2.8% (n = 320,000); AID 485297; also: % of control where 0% means no effect; nearly all actives have a fitted effect of over 60% in size
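Luciferase signal after 10 min detection reagent at ambient indicates Rab9 promoter upregulation; stably transfected Huh7 cells were treated 24 h with compound in DMSO at 37 °C, 5% CO2.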
SMN2 splice enh: enhancers of SMN2 splice variant expression; HEK293 SMN2-luciferase splicing reporter, luminescence, 30-36 h; Potency, µM (top dose mostly 46.1 µM), for the others: top-dose activity change, positive = activation, most hits filed as activators; actives 2.8% (n = 210,000); AID 1458; also: % of control where 0% means no effect; nearly all actives have a fitted effect of over 55% in size
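qHTS luciferase splicing reporter: luminescence rises when SMN2 exon 7 is included in transfected HEK293 cells. Compound exposure lasted 30-36 h at 37C, with 4.5 mM final sodium butyrate as control, followed by a ONE-Glo read.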
FLuc modulator: counter-screen for miR-21 project: firefly luciferase inhibitors or activators; P08659; purified FLuc, Km substrates, luminescence inhibition; Potency, µM (highest dose often 57.5 µM), without a hit: at the highest dose activity change, negative = inhibition, usual class: inhibitors; actives 6.9% (n = 360,000);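 also: plate controls were vehicle for no effect and reference inhibitor for full effect; nearly all actives have a fitted effect of over 55% in size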
Target sequence (P08659 whole entry, looked up): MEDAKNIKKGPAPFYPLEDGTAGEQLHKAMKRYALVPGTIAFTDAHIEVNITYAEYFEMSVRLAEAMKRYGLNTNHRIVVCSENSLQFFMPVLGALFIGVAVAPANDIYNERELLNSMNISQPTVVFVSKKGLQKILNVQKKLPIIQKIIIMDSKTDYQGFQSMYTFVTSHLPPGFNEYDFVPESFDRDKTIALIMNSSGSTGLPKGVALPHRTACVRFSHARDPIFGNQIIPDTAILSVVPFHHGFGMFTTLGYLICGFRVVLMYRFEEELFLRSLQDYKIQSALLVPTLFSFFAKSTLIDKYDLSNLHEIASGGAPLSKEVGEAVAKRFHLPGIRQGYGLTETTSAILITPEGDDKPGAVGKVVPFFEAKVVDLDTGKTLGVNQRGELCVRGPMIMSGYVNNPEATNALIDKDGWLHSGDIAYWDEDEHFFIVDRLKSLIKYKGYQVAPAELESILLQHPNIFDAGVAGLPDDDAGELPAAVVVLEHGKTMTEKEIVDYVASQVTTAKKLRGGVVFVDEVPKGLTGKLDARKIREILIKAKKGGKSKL
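Purified P. pyralis luciferase (10nM final) with 10uM D-luciferin and 10uM ATP (Km levels) in 50mM Tris acetate pH 7.5, 10mM Mg acetate, 0.01% Tween-20, 0.05% BSA; qHTS 6-point titration, ~60 µM downward; luminescence read.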
p53 reactivator: mutant p53 re-activation in reporter cells; H1299 p53-A138V BP100-luciferase reporter, luminescence, 24 h; Potency, µM (top dose mostly 92.2 µM), for the others: top-dose activity change, positive = activation, actives largely listed as activators; actives 0.063% (n = 320,000); AID 504706; also: % of control where 0% means no effect; nearly all actives have a fitted effect of over 45% in size
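p53-null H1299 cells stably carrying temperature-sensitive p53-A138V and a BP100-luciferase reporter were pinned with compounds (4-point, 1:5 series) and held 24 hrs at 37 deg C. Luminescence was read 10 min after detection reagent.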
* = called active by the depositor; ? = inconclusive; · = not tested or not shown; [ ] = remark or other dose. Sampled rows, rich in hits. Any-hit rate of the full collection: about 7.4%. Calls follow the shape of the dose curve; as a rule, active = well fitted curve in the direction sought with a large enough effect; inconclusive = small, poorly fitted or top-dose-only effect, or another doubt; inactive = no such curve, though single readings can be large; an effect the other way counts as inactive or inconclusive. Potency is read from the fitted curve at half-maximal effect.

SMILES	NPC1 prom act	ELG1 genotoxic	Rab9 prom act	SMN2 splice enh	FLuc modulator	p53 reactivator
CCOc1ccc(OCCC(=O)OCC(=O)NCCc2ccc(S(N)(=O)=O)cc2)cc1	0%	-2%	2%	·	?	7%
Cc1ccc(Cc2nc3ccccc3nc2SCC(=O)N2CCN(c3ccccc3F)CC2)cc1	·	·	·	·	0%	·
Cc1ccc(SCC(=O)c2ccc[nH]2)cc1	?	?	?	?	24µM*	4%
Cc1ccc(S(=O)(=O)Oc2ccc(/C=C3/C(=N)N4C(=NC3=O)SN=C4S(C)(=O)=O)cc2)cc1	0%	8%	5%	·	-8%	11%
CC1(C)Cc2nc3sc4c(=O)[nH]cnc4c3cc2CS1	26%	?	14%	?	13µM*	18%
COc1ccc(/C=N/NC(=O)CNC(=O)c2ccc3c(c2)OCCO3)c(C(=O)O)c1OC	1%	0%[9.26 µM]	0%	·	24µM*	3%
Cc1nnsc1C(=O)N/N=C/c1ccc2ccccc2c1O	-18%	-8%	-28%	·	?	?
CCc1cc(=O)oc2cc(OC(C)C(=O)NCC3CCC(C(=O)O)CC3)c(Cl)cc12 (stereo not given)	0%	9%	-2%	·	1%	·
CCN(CC)C(=O)COC(=O)c1cc(-c2ccc(OC)cc2)nc2ccccc12	10%	-9%	4%	-23%	7.6µM*	5%
CCC1CCc2c(sc(NC(=O)c3ccco3)c2C(N)=O)C1 (stereo not given)	?	?	2.8µM*	18µM*	1.3µM*	?
O=C(Nc1nc(-c2ccc(Cl)cc2)cs1)C1=COCCO1	?	7%	16%	·	24µM*	17%
CCN(CC)c1ccc(S(=O)(=O)N(CC)CC)cc1NC(=O)c1cccnc1	0%	-12%	-3%	7%	-1%	-3%
Cc1ncc(CO)c(/C=N/NC(=O)c2ccc(Br)cc2)c1O	-28%	14%	-27%	-85%	?	22%
Cc1cc(O)cc(O)c1C(=O)OC1(C)C(=O)C=C2C=C(/C=C/CO)OC=C2C1=O (stereo not given)	·	·	·	10%	·	·
CCOC(=O)c1ccc(NC(=O)c2oc(=O)c3ccccc3c2-c2ccccc2)cc1	·	·	·	·	3%	·
O=C(Nc1ccc2ncccc2c1)c1cccc(Br)c1	?	?	2.5µM*	·	11µM*	·
Cc1ccnc(NC(=O)COc2ccc3c(c2)CCC3)c1	3.2µM*	2.1µM*	2.5µM*	·	0.21µM*	13%
c1ccc(-c2cc(N3CCCCC3)ncn2)cc1	?	15µM*	2.8µM*	10µM*	11µM*	?
O=S(=O)(c1ccc2c(c1)OCCO2)N1CCN(S(=O)(=O)c2ccc3c(c2)OCCO3)CC1	0.35µM*	·	0.4µM*	·	0.6µM*	·
O=C(CN1C(=O)NC2(CCCC2)C1=O)NNC(=O)c1ccc(Br)cc1	-2%	-7%	-7%	·	-4%	-7%
C=C(Br)CN1[C@@H](Cc2ccccc2)[C@H](O)[C@@]23C=C[C@@H](C[C@@H]2S1(=O)=O)O3	·	2%	·	·	·	-3%
O=C(NNC1CC(=O)N(c2ccccc2)C1=O)c1ccc(COc2ccccc2Cl)o1 (stereo not given)	0%	2%	2%	5%	17µM*	11%
CCN(CC)S(=O)(=O)c1cccc(NC(=O)COC(=O)CNC(=O)c2cccc(F)c2)c1	-1%	1%	-6%	·	-4%	1%
CCc1cccc(C)c1NC(=O)C1CCCN1S(=O)(=O)c1cccc2nsnc12 (stereo not given)	·	·	·	-27%	-2%	·
Cc1ccc(NC(=O)/C(C#N)=C/c2ccc(C)o2)cc1	·	·	·	7.1µM*	1.9µM*	·
COc1cccc(C(=O)N2CCc3c([nH]c4ccccc34)C2c2ccc(SC)cc2)c1 (stereo not given)	·	·	·	·	-1%	·
CC(C(=O)c1ccc(Br)cc1)[n+]1cccc2ccccc21 (stereo not given)	2%	-13%	-3%	·	2%	7%
O=C(/C=C/c1ccccc1Cl)Nc1ccc(Cl)cn1	?	?	1.1µM*	·	-6%	0%
Brc1ccc(Sc2cnc3ccccc3n2)cc1	·	·	·	-11%	?	·
COc1ccc(C2c3cc(OC)c(OC)cc3CCN2C(=O)c2ccccc2Br)cc1OC (stereo not given)	1%	-2%	2%	·	-1%	10%
